Measured values: PubChem BioAssay (EPA / NIEHS)
Active and inactive are the calls of the source. The calls were made as follows: active = hit-call score of the fitted dose curve at least 0.9, where 1 is the maximum; inactive = score below 0.9.

Columns and labels:
[1] = ATG_AP_1_CIS: Attagene CIS-FACTORIAL HepG2 Assay for human Activator Protein 1 (AP-1) (AID 2282931); details: HepG2 Attagene cis-factorial AP-1 reporter mRNA; actives raise or lower the signal
Method in brief: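 HepG2, transient cis-reporter transfection; 24 h; readout RT-PCR/CE fluorescence; DMSO baseline, gain and loss fitted.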

[2] = ATG_AP_2_CIS: Attagene CIS-FACTORIAL HepG2 Assay for human Activator Protein 2 (AP-2) (AID 2282932); details: HepG2 AP-2 cis-reporter, Attagene transcription factor profiling; actives raise or lower the signal
Method in brief: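 Step one: transient transfection of HepG2 with reporter transcription units. Step two: 24 h chemical exposure. Step three: RNA extraction, RT-PCR, labelled fragment analysis by capillary electrophoresis; DMSO serves as baseline.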

[3] = ATG_BRE_CIS: Attagene CIS-FACTORIAL HepG2 Assay for human Bone Morphogenetic Protein (BMP) Response Element (BRE) (AID 2282933); details: HepG2 BMP response element reporter, Attagene transcription factor profiling; actives raise or lower the signal
Method in brief: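 Multiplexed cis-reporter assay, HepG2, 24 h exposure. mRNA from reporter units quantified via RT-PCR/CE; DMSO baseline; bidirectional curve fit.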

[4] = molecular target: Retinoic acid receptor alpha (Homo sapiens) (UniProt P10276); assay: ATG_DR5_RAR_CIS: Attagene CIS-FACTORIAL HepG2 Assay for human Retinoic Acid Receptor Alpha (RARE), DR5 submotif (AID 2282934); details: HepG2 Attagene cis-factorial RARE DR5 reporter, mRNA; actives raise or lower the signal;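 as to AC50: reporter responds to endogenous RAR alpha beta and gamma in HepG2 not RARA alone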
Chain of Retinoic acid receptor alpha (Homo sapiens) (P10276 whole entry, looked up): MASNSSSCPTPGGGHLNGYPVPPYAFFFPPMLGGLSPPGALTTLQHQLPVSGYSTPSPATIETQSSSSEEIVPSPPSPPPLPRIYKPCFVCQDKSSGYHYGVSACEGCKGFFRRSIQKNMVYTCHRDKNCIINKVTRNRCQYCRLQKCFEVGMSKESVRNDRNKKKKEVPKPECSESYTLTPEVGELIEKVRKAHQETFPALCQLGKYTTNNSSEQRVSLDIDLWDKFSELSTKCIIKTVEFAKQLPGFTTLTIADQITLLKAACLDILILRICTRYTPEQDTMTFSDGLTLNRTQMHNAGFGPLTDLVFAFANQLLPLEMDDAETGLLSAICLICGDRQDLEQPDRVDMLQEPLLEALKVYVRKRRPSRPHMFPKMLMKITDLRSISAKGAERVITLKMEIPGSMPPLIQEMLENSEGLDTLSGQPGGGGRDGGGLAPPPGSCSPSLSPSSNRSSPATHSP
Method in brief: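 Reporter transcripts from a DR5-regulated unit, measured via RT-PCR plus capillary electrophoresis, reflect endogenous RAR activity in transiently transfected human HepG2 liver cells. Exposure lasted 24 h; gain or loss of signal scored against DMSO.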

[5] = molecular target: Transcription factor E2F1 (Homo sapiens) (UniProt Q01094); assay: ATG_E2F_CIS: Attagene CIS-FACTORIAL HepG2 Assay for human E2F Transcription Factor 1 (AID 2282935); details: HepG2 Attagene cis-reporter, E2F reporter RNA transcripts; actives raise or lower the signal
Chain of Transcription factor E2F1 (Homo sapiens) (Q01094 whole entry, looked up): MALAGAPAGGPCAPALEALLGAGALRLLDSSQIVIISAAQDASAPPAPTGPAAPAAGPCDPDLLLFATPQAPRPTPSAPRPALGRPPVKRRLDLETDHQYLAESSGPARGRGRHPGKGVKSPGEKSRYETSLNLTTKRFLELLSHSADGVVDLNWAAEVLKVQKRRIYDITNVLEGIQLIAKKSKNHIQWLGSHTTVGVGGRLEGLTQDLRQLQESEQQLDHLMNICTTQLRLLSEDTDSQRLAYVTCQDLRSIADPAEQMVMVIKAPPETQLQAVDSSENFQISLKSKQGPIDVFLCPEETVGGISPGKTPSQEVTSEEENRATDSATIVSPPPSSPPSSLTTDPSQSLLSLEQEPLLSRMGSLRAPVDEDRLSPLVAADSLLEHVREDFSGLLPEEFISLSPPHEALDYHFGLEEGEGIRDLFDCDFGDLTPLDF
Method in brief: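 Total RNA from 24 h-treated, reporter-transfected HepG2 cells undergoes DNase I treatment, oligo(dT) reverse transcription, PCR and 6-FAM primer extension before capillary electrophoresis.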

[6] = ATG_M_61_CIS: Attagene CIS-FACTORIAL HepG2 Assay for M61 Transcription Factor (Internal Marker) (AID 2282937); details: HepG2 Attagene CIS-FACTORIAL M61 internal marker reporter; actives raise or lower the signal
Method in brief: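 Transfect HepG2 with MRTUs; dose 24 h; isolate RNA; reverse-transcribe with DNase I treatment; PCR-amplify, FAM-label and cut with HpaI for 2 h at 37 C; resolve by CE. Bidirectional fitting against DMSO.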

[7] = ATG_EGR_CIS: Attagene CIS-FACTORIAL HepG2 Assay for human Early Growth Response 1 (EGR1) (AID 2282938); details: HepG2 Attagene CIS-FACTORIAL EGR reporter mRNA; actives raise or lower the signal
Method in brief: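 After a 24 h treatment of transiently transfected HepG2 cells, total RNA was reverse-transcribed and reporter sequences PCR-amplified, labelled and run on capillary electrophoresis. Reporters sit under cis-regulatory promoters sensing endogenous factors.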

[8] = ATG_M_19_CIS: Attagene CIS-FACTORIAL HepG2 Assay for M19 Transcription Factor (Internal Marker) (AID 2282939); details: HepG2 Attagene CIS-FACTORIAL M19 internal marker reporter; actives raise or lower the signal
Method in brief: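 Signals come from fluorescence of labelled reporter-specific PCR fragments resolved by capillary electrophoresis, following 24 h treatment of HepG2 cells transfected with cis-promoter reporter units; activity was fitted in both directions relative to DMSO.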

[9] = ATG_ERE_CIS: Attagene CIS-FACTORIAL HepG2 Assay for Estrogen Response Element (ERE) (AID 2282940); details: HepG2 ERE cis-reporter, Attagene RNA transcript; actives raise or lower the signal
Method in brief: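 Fluorescence of capillary-separated, FAM-labelled reporter cDNA fragments indicates reporter mRNA levels in HepG2 cells exposed to chemicals for 24 h. Transient transfection with cis-regulated units; data fitted in both directions against DMSO.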

[10] = ATG_Ets_CIS: Attagene CIS-FACTORIAL HepG2 Assay for human Erythroblast Transformation Specific (ETS) (AID 2282941); details: HepG2 ETS cis-reporter transcription, actives raise or lower the signal
Method in brief: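 HepG2 cells transiently transfected with cis-promoter reporter transcription units were dosed for 24 h; reporter mRNA was measured by RT-PCR, 6-FAM primer extension, HpaI digestion and capillary electrophoresis, with bidirectional fitting against DMSO baseline.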

[11] = molecular target: Hepatocyte nuclear factor 3-beta (Homo sapiens) (UniProt Q9Y261); assay: ATG_FoxA2_CIS: Attagene CIS-FACTORIAL HepG2 Assay for human Forkhead box A2 (FOXA2) (AID 2282942); details: HepG2 cis-reporter transcription factor activity, 24 h; actives raise or lower the signal
Chain of Hepatocyte nuclear factor 3-beta (Homo sapiens) (Q9Y261 whole entry, looked up): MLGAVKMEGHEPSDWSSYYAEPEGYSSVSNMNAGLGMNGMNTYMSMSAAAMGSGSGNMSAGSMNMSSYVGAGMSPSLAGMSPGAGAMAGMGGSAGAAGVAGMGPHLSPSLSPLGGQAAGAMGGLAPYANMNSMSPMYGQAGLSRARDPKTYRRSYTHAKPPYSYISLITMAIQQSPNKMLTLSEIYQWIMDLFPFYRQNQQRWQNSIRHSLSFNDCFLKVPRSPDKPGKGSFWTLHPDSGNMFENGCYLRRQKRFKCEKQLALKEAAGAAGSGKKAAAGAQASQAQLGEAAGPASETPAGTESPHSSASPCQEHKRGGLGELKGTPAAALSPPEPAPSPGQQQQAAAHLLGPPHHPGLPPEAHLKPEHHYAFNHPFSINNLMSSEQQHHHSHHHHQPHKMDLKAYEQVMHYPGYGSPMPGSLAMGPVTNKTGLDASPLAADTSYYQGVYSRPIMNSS
Method in brief: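 24 h dosing of HepG2 bearing cis-reporter constructs; mRNA readout by RT-PCR/CE fluorescence; bidirectional fit, DMSO baseline.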

[12] = ATG_FoxO_CIS: Attagene CIS-FACTORIAL HepG2 Assay for human Forkhead box O (FoxO) (AID 2282943); details: HepG2 Attagene cis-reporter, FoxO element, mRNA; actives raise or lower the signal
Method in brief: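 Endogenous transcription factor activity read from multiplexed cis-promoter reporter transcripts in transiently transfected HepG2, 24 h after dosing. Reporter RNA measured via RT-PCR plus capillary electrophoresis of FAM-labeled products; gain or loss relative to DMSO.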

[13] = ATG_GATA_CIS: Attagene CIS-FACTORIAL HepG2 Assay for human GATA Binding Protein (AID 2282944); details: HepG2 GATA cis-element reporter, Attagene multiplex mRNA; actives raise or lower the signal
Method in brief: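 After transfecting HepG2 cells with multiple cis-regulated reporter units, chemicals are dosed for 24 h; isolated RNA undergoes RT-PCR and fluorescent labeling before capillary electrophoresis, with activity expressed against DMSO.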

[14] = ATG_GLI_CIS: Attagene CIS-FACTORIAL HepG2 Assay for human Zinc Finger Protein GLI1 (AID 2282945); details: HepG2, Attagene cis-factorial reporter mRNA, GLI element; actives raise or lower the signal
Method in brief: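 Bidirectional curve fits relative to DMSO, using reporter mRNA levels from RT-PCR plus capillary electrophoresis. Cells were HepG2 transiently carrying cis-regulated reporter constructs, harvested 24 h after dosing.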

[15] = molecular target: Bile acid receptor (Homo sapiens) (UniProt Q96RI1); assay: ATG_IR1_CIS: Attagene CIS-FACTORIAL HepG2 Assay for human Nuclear Receptor Subfamily 1 Group H Member 4 (NR1H4), IR1 submotif (AID 2282946); details: IR1 reporter transcription, actives raise or lower the signal
Chain of Bile acid receptor (Homo sapiens) (Q96RI1 whole entry, looked up, the tested form may be a part): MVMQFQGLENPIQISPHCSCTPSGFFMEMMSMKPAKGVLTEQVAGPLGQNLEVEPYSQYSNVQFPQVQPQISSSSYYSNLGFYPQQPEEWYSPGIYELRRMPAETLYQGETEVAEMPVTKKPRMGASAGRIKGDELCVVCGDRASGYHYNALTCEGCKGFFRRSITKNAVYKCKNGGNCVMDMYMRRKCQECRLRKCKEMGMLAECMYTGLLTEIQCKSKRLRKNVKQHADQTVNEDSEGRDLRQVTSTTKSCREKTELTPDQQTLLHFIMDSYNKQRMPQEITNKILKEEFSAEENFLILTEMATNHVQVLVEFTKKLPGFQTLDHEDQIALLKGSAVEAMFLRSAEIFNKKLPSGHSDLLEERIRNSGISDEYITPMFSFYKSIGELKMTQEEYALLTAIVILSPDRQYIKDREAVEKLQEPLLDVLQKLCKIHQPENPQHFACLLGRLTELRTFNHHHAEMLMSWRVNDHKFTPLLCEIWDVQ
Method in brief: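 Cells (human HepG2) carry transiently transfected cis-promoter reporter transcription units. Compounds are incubated 24 h, total RNA is reverse-transcribed and amplified, and labelled fragments are resolved by capillary electrophoresis. Curves use DMSO as baseline.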

[16] = ATG_ISRE_CIS: Attagene CIS-FACTORIAL HepG2 Assay for human Interferon Regulatory Factor 1 (IRF1) binding to an Interferon-Stimulated Response Element (ISRE) (AID 2282948); details: HepG2 ISRE cis-reporter (Attagene), mRNA transcription readout; actives raise or lower the signal
Method in brief: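 HepG2 cells transiently transfected with multiplexed cis-promoter reporter units; after 24 h compound exposure, reporter mRNA quantified by RT-PCR, FAM labelling, HpaI digestion and capillary electrophoresis. Bidirectional fit versus DMSO baseline.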

[17] = ATG_M_32_CIS: Attagene CIS-FACTORIAL HepG2 Assay for M32 Transcription Factor (Internal Marker) (AID 2282949); details: HepG2 Attagene cis-factorial M32 reporter, mRNA; actives raise or lower the signal;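 also: background control marker of the multiplexed CIS panel rather than a real target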
Method in brief: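 Internal background marker read-out: RT-PCR/capillary electrophoresis fluorescence of reporter transcripts from transiently transfected HepG2 cells after 24 h chemical exposure. Activity fitted bidirectionally relative to DMSO negative control.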

[18] = ATG_M_06_CIS: Attagene CIS-FACTORIAL HepG2 Assay for M06 Transcription Factor (Internal Marker) (AID 2282950); details: HepG2 Attagene CIS-FACTORIAL M06 internal marker reporter; actives raise or lower the signal
Method in brief: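 HepG2 liver cells, 24 h exposure. Reporter transcripts from transfected cis-element constructs quantified by RT-PCR/capillary electrophoresis fluorescence. Bidirectional curve fit against DMSO.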

[19] = ATG_E_Box_CIS: Attagene CIS-FACTORIAL HepG2 Assay for human Enhancer Box (E-box) (AID 2282936); details: HepG2 E-box cis-reporter transcription, actives raise or lower the signal
Method in brief: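 DMSO served as negative control and baseline for bidirectional fitting. Human hepatoma HepG2 cells, transiently transfected with cis-reporter constructs, were dosed 24 h; reporter mRNA read by RT-PCR and capillary electrophoresis.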

[20] = ATG_GRE_CIS: Attagene CIS-FACTORIAL HepG2 Assay for human Glucocorticoid Response Elements (GRE) (AID 2282947); details: HepG2 GRE cis-reporter, Attagene multiplex mRNA; actives raise or lower the signal
Method in brief: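 Assay uses human hepatoma HepG2 cells transfected with cis-promoter reporter units, exposed 24 h. mRNA from reporters detected by RT-PCR plus capillary electrophoresis; DMSO serves as negative control and baseline.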

Measured: AC50

CC(C)(C)c1cc([N+](=O)[O-])cc(C(C)(C)C)c1O
active: [1] 0.948 µM | [2] 16.3 µM | [3] 2.01 µM | [4] 2.85 µM | [10] 52.1 µM
not listed: [19] | [20]
inactive: all other assays above

CC(C)CP(=S)(S)CC(C)C
not listed: [6] | [7]
inactive: all other assays above

CCCCCCCCCCCCCl
not listed: [7] | [15] | [17]
inactive: all other assays above

OC(c1ccc(Cl)cc1)(c1ccc(Cl)cc1)c1cccnc1
active: [14] 9.04 µM | [15] 13.6 µM
not listed: [7] | [18]
inactive: all other assays above

Fc1cccc(Cl)c1CCl
not listed: [6]
inactive: all other assays above

CCCCCCCCCCBr
not listed: [6] | [7] | [18]
inactive: all other assays above

Brc1ccc(Br)cc1
not listed: [9] | [17] | [19]
inactive: all other assays above
